# Screening results as filed in PubChem BioAssay.
# TEAD-YAP inh – TEAD-YAP interaction inhibition, primary screen, TEAD-YAP interaction inhibitor project, luminescence, HEK-TIYL cells | TEAD-Gal4/YAP UAS-luciferase luminescence | inhibition, % at 9.12 µM | hit rate 1.4% among 640,000; in the data active = inhibition above about 32%;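 also: 0% = median of test compound wells and 100% = reference inhibitor wells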
# FBW7 activator – FBW7 E3 ligase activators, primary screen, biochemical, AlphaScreen, human. F-box/WD repeat-containing protein 7 (Homo sapiens), Q969H0. AlphaScreen FBW7–phospho-cyclin E peptide binding, activator screen. normalized activity (activation), % at 26.1 µM. hit rate 0.13% among 650,000. AID 1259310, 2017; in the data active = normalized activity above about 1.9%;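 also: purified mutant Fbw7 with reduced substrate affinity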
# MITF primary – MITF inhibitors, primary screen, biochemical, AlphaScreen, human; Microphthalmia-associated transcription factor (Homo sapiens), O75030; AlphaScreen MITF homodimerization, bead proximity signal; inhibition, % at 2.6 µM; hit rate 0.91% among 650,000; in the data active = inhibition above about 50%;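 also: 0% = vehicle wells with protein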
# GPR151 ag – activators of human GPR151, primary screen, cell-based, PathHunter beta-arrestin, luminescence. PathHunter beta-arrestin GPR151 cells. hit rate 1% among 650,000. activation, % at 11.2 µM. AID 1508602, 2020; in the data active = activation above about 4.9%;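 also: 0% = median of compound wells and 100% = cells with positive control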
# Target sequence (Q8TDV0 whole entry, looked up): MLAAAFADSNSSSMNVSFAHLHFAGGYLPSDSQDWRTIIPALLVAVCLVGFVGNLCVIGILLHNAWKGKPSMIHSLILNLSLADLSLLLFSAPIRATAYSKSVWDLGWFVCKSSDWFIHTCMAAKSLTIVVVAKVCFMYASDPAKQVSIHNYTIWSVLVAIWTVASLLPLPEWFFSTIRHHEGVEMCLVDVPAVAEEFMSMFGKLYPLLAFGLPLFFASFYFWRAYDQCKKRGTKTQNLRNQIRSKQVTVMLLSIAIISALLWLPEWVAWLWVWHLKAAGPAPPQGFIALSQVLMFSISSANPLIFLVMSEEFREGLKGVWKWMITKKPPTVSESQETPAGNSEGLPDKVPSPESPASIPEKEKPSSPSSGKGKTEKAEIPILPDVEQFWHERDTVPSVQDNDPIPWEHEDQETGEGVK
# Active calls of the source: *. Most compounds without a hit are left out; they make up all but 3.4% or so of the library.
SMILES,TEAD-YAP inh,FBW7 activator,MITF primary,GPR151 ag
Cc1ncn(-c2ccc(Nc3nccc(Nc4cccc(N)c4)n3)cc2)n1,35*,0,-1,-1
CCOC(=O)c1[nH]c(C)c(C(=O)Nc2cc(C)ccc2OC)c1C,57*,0,2,2
COc1ccc(-c2nc(NCCc3ccc(O)cc3)c3[nH]cnc3n2)cc1,59*,0,2,1
O/C(=C\c1ccc2ccccc2n1)c1ccc(O)cc1O,75*,0,-2,-2
COc1ccc2c(=O)c(-c3cscn3)coc2c1,44*,0,-3,-3
CC(C)C(=O)Nc1ccc2nn(-c3ccccc3)nc2c1,46*,0,5,-1
COc1cc(CNC(=O)c2c(C(F)(F)F)nc3c(OC)cccn23)cc(OC)c1OC,0,1.9*,11,-1
O=C(c1nn2c(c1Cl)NC(c1ccc(Cl)cc1)CC2C(F)(F)F)N1CCN(c2ccccc2)CC1 (centres undefined),3,0,5,1
Cc1cc(C)nc(-n2nc(C)cc2C)n1,-6,0,2,0
CC(C)(C)NC(=O)Cn1c(SCC(N)=O)nc2ccccc21,-51,2.0*,19,-3
Oc1ccc(CN2CCN(c3ccc(F)cc3)CC2)c2cccnc12,-9,-1,38,5
Cc1cccc(CN2CCN(C(=O)CCl)CC2)c1,38*,0,2,2
COc1cc(C)c2c(c1)oc(=O)c1ccccc12,-6,2.2*,22,3
Cc1ccc(C(=O)[C@@H]2[C@@H](c3ccsc3)C(C#N)(C#N)[C@H]3C=Cc4ccccc4N23)cc1,6,0,-4,-1
Cc1cn2c(-c3ccc(Cl)cc3)nnc2s1,-3,0,-7,1
Cc1ccccc1OCC(=O)Nc1nc2ccccc2n1CCN1CCOCC1,-5,0,1,-1
COc1ccccc1C(=O)Nc1cccc(N2CCC(NCCc3ccco3)CC2)c1,44*,0,3,0
O=C(CSc1nnc2c(n1)[nH]c1ccccc12)Nc1ccccc1F,-19,0,0,-1
CCOC(=O)C1CN(c2ccc([N+](=O)[O-])cc2[N+](=O)[O-])C1,55*,0,-10,1
CC(=C/c1ccccc1)/C=N/NC(=O)c1ccccn1,-7,0,19,-3
CC(=O)Oc1ccc(C(=O)O/N=C(\N)c2cccnc2)cc1,35*,0,3,-8
CC(C)OCCCNC(=O)c1cc2c(Cl)nc3ccccc3c2s1,-5,0,22,0
Cc1nc2ccccn2c1C(=O)NC1CCC1,3,0,6,-1
COc1ccc(CCNc2nc(Nc3ccccc3)nc3nc[nH]c23)cc1,24,0,7,2
O=C(Nc1nc(-c2ccc(S(=O)(=O)N3CCCCCC3)cc2)cs1)c1cccs1,-1,0,5,0
SMILES,TEAD-YAP inh,FBW7 activator,MITF primary,GPR151 ag
CCN1CCN(C(c2ccccc2)c2nnnn2C2CCCCC2)CC1 (centres undefined),39*,0,-5,1
COCCNC(=O)/C(C#N)=C/c1cc(C)n(-c2sc(C)c(C)c2C#N)c1C,51*,0,-2,0
CC1CCN(c2cc(NCCC(=O)O)c3c4c(onc24)-c2ccccc2C3=O)CC1,31,0,55*,-1
c1ccc(-c2cc(N3CCC4(CC3)OCCO4)nc(-c3ccccn3)n2)cc1,43*,0,1,1
CCOc1ccc(CNC(=O)CCn2c(=O)oc3ccccc32)cc1OC,-9,0,3,1
COc1ccc2occ(CCC(=O)O)c2c1,2,0,8,-1
Cc1nc2c(c(C)nn2C(C)(C)C)c(C)c1CCC(=O)N1CCCCC1,35*,0,13,0
O=C(/C=C/c1cccs1)NCC1CCN(C(=O)/C=C/c2cccs2)CC1,-6,0,17,1
CSc1nnc(NC(=O)c2c(Cl)cccc2Cl)s1,3,0,-1,1
CCOC(=O)c1ccccc1NC(=O)Cn1c(-c2nonc2N)nc2ccccc21,52*,0,2,0
O=[N+]([O-])c1ccccc1C1CC(c2ccccc2)=NN1 (centres undefined),40*,0,-3,1
O=S(=O)(c1cccnc1)N1CCN(Cc2nc3ccccc3n2Cc2ccccc2)CC1,-17,0,-5,-1
CNC(=O)c1ccccc1Nc1cc(Nc2ccc(N3CCOCC3)cc2F)ncc1C(F)(F)F,67*,0,4,-3
O=C(Cn1ccc2ccccc2c1=O)NCCC(=O)Nc1ccc2c(c1)OCCO2,16,0,10,0
Cc1cc(C)n2nc(C(=O)N/N=C/c3cc(Cl)ccc3O)nc2n1,18,-1,56*,0
CCN(CC)S(=O)(=O)c1ccc(-c2csc(=Nc3ccc(F)cc3)n2CCCO)cc1,39*,0,24,1
CC(=O)Nc1ccc(S(=O)(=O)N2CC=C[C@H]2C(=O)NC2CCCCC2)cc1,4,0,0,0
CC1CCCN(c2ncnc3c(-c4ccccc4)nsc23)C1 (centres undefined),80*,0,0,1
O=c1cc(CN2CCN(c3ccccc3O)CC2)c2cc(O)c(O)cc2o1,-5,0,90*,0
COc1ccccc1NC(=O)c1ccc(OC(=S)N(C)C)cc1,-20,2.3*,20,-1
COc1cc(Br)c(CN2CCCN(C)CC2)cc1OC,4,1,11,1
O=C(Nc1ccc(N2CCOCC2)cc1)c1csc(N2CCC(N3CCOCC3)CC2)n1,-24,0,0,0
CC1=CC(C)(C)N(S(=O)(=O)c2ccc(Br)cc2)c2ccc(C)cc21,58*,0,-12,0
COc1ccc(C(=O)CN2CCN(S(=O)(=O)c3cc(Cl)ccc3Cl)CC2)cc1OC,6,0,11,1
COC(=O)c1ccc(Nc2cc(C)nc3cc(Cl)ccc23)cc1,49*,0,-2,0
CCOc1ccc(S(=O)(=O)Nc2ccccc2CC)cc1,16,0,11,2
O=C(c1c(O)c2cccc3c2n(c1=O)CC3)N1CCN(Cc2ccccc2)CC1,-1,0,-3,0
O=C(Cn1ccc2ccccc21)N1CCC(Cn2cnc3ccccc32)CC1,-8,0,-1,0
